Unmarked numbers belong to inactive results.
Experiments:
Test in all cases: CellTox Green cytotoxicity fluorescence relative to DMSO vehicle (fold of vehicle RFU); higher = more cell death (loss of membrane integrity), active = 2 or more
CMK = tested on: CMK
Method in brief: (§1)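 Single compounds from the Selleckchem apoptosis library were applied at final 0.01, 0.1 and 1 µM (0.1% DMSO vehicle) to MV4-11, CMK and Kasumi-1 cells seeded at 4.0 × 10^4 cells per well with CellTox Green reagent. After incubation at 37 °C, 5% CO2, fluorescence was read at 24, 48 and 72 h. Cytotoxicity, meaning loss of membrane integrity, is shown as fold of the DMSO vehicle signal.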

Kasumi-1 = tested on: Kasumi-1
Method in brief: as §1

MV4-11 = tested on: MV4-11
Method in brief: as §1

| SMILES | CellTox Green cytotoxicity fluorescence (CMK; 0.01 µM, 24 h) | CellTox Green cytotoxicity fluorescence (CMK; 0.01 µM, 48 h) | CellTox Green cytotoxicity fluorescence (CMK; 0.01 µM, 72 h) | CellTox Green cytotoxicity fluorescence (CMK; 0.1 µM, 24 h) | CellTox Green cytotoxicity fluorescence (CMK; 0.1 µM, 48 h) | CellTox Green cytotoxicity fluorescence (CMK; 0.1 µM, 72 h) | CellTox Green cytotoxicity fluorescence (CMK; 1 µM, 24 h) | CellTox Green cytotoxicity fluorescence (CMK; 1 µM, 48 h) | CellTox Green cytotoxicity fluorescence (CMK; 1 µM, 72 h) | CellTox Green cytotoxicity fluorescence (Kasumi-1; 0.01 µM, 24 h) | CellTox Green cytotoxicity fluorescence (Kasumi-1; 0.01 µM, 48 h) | CellTox Green cytotoxicity fluorescence (Kasumi-1; 0.01 µM, 72 h) | CellTox Green cytotoxicity fluorescence (Kasumi-1; 0.1 µM, 24 h) | CellTox Green cytotoxicity fluorescence (Kasumi-1; 0.1 µM, 48 h) | CellTox Green cytotoxicity fluorescence (Kasumi-1; 0.1 µM, 72 h) | CellTox Green cytotoxicity fluorescence (Kasumi-1; 1 µM, 24 h) | CellTox Green cytotoxicity fluorescence (Kasumi-1; 1 µM, 48 h) | CellTox Green cytotoxicity fluorescence (Kasumi-1; 1 µM, 72 h) | CellTox Green cytotoxicity fluorescence (MV4-11; 0.01 µM, 24 h) | CellTox Green cytotoxicity fluorescence (MV4-11; 0.01 µM, 48 h) | CellTox Green cytotoxicity fluorescence (MV4-11; 0.01 µM, 72 h) | CellTox Green cytotoxicity fluorescence (MV4-11; 0.1 µM, 24 h) | CellTox Green cytotoxicity fluorescence (MV4-11; 0.1 µM, 48 h) | CellTox Green cytotoxicity fluorescence (MV4-11; 0.1 µM, 72 h) | CellTox Green cytotoxicity fluorescence (MV4-11; 1 µM, 24 h) | CellTox Green cytotoxicity fluorescence (MV4-11; 1 µM, 48 h) | CellTox Green cytotoxicity fluorescence (MV4-11; 1 µM, 72 h) |
| --- | --- | --- | --- | --- | --- | --- | --- | --- | --- | --- | --- | --- | --- | --- | --- | --- | --- | --- | --- | --- | --- | --- | --- | --- | --- | --- | --- |
| CCOC(=O)c1[nH]c2cc(Cl)ccc2c1C(C(=O)NC(C)(C)C)N(C=O)Cc1ccc(Cl)cc1 (configuration not stated) | 0.996 | 0.985 | 1 | 0.958 | 0.958 | 0.962 | 0.96 | 0.971 | 0.87 | 1.06 | 1.01 | 1 | 0.989 | 0.982 | 1 | 0.977 | 0.971 | 0.97 | – | – | – | – | – | – | – | – | – |
| FC(F)(F)c1ccc(CNc2ccc(Cc3c[nH]c4ncc(Cl)cc34)cn2)cn1 [Pexidartinib] | 1.01 | 1 | 0.979 | 0.99 | 1 | 0.967 | 0.964 | 0.989 | 0.967 | 0.99 | 0.998 | 0.956 | 1 | 1 | 1.03 | 1.04 | 1.12 | 1.2 | 1.01 | 1 | 1.01 | 1.07 | 1.17 | 1.21 | 1.09 | 1.41 | 1.74 |
| Cc1nc(Nc2ncc(C(=O)Nc3c(C)cccc3Cl)s2)cc(N2CCN(CCO)CC2)n1 [Dasatinib Monohydrate] | 1.01 | 1.02 | 1.07 | 1.02 | 1.04 | 0.987 | 1 | 1.05 | 1.09 | 1.03 | 1.09 | 1.13 | 1.02 | 1.15 | 1.23 | 0.928 | 1.13 | 1.24 | 1 | 0.989 | 0.978 | 0.993 | 0.983 | 0.97 | 1.02 | 1.01 | 1.01 |
| CC(C)CC(NC(=O)C(Cc1ccccc1)CC(O)C(Cc1ccccc1)NC(=O)OC(C)(C)C)C(=O)NC(Cc1ccccc1)C(N)=O (configuration not stated) | 1 | 1 | 1.03 | 0.943 | 0.922 | 0.899 | 0.947 | 0.949 | 0.919 | 0.952 | 0.963 | 0.962 | 0.943 | 0.974 | 0.946 | 0.912 | 0.993 | 1 | 0.952 | 0.964 | 0.968 | 0.937 | 0.952 | 0.944 | 0.919 | 0.947 | 0.967 |
| CN[C@@H](C)C(=O)N[C@H](C(=O)N1CCC[C@H]1C(=O)Nc1snnc1-c1ccccc1)C1CCCCC1 | 0.986 | 0.984 | 0.983 | 1.01 | 1 | 1.02 | 1.01 | 1.02 | 0.959 | 0.983 | 0.949 | 0.94 | 1.01 | 1.03 | 1.07 | 0.988 | 1.04 | 1.1 | 1.01 | 0.97 | 0.974 | 0.988 | 0.993 | 1 | 1.01 | 1.03 | 1.04 |
| NS(=O)(=O)C#Cc1ccccc1 [Pifithrin-m] | 0.969 | 0.96 | 0.939 | 1.01 | 1 | 0.998 | 1 | 1.04 | 0.96 | 0.994 | 0.986 | 0.979 | 1 | 0.98 | 0.98 | 0.987 | 0.985 | 0.983 | – | – | – | – | – | – | – | – | – |
| CC(=O)N1c2ccc(-c3ccc(C(=O)O)cc3)cc2[C@H](Nc2ccc(Cl)cc2)C[C@@H]1C | 0.995 | 1.1 | 0.996 | 1.2 | 1.71 | 1.37 | 1.33 | 1.93 | 1.57 | 0.959 | 0.98 | 1.03 | 1.06 | 1.36 | 1.49 | 1.09 | 1.66 | 1.92 | – | – | – | – | – | – | – | – | – |
| O=C1NC(=NCc2cccs2)S/C1=C\c1ccc2ncccc2c1 | 1.02 | 1.04 | 1.07 | 0.996 | 1 | 0.991 | 1.03 | 1.09 | 1.08 | 0.99 | 0.991 | 0.96 | 1.01 | 1.04 | 1 | 1.02 | 1.01 | 1.01 | 0.976 | 0.968 | 0.981 | 0.997 | 0.979 | 0.955 | 1.05 | 1.12 | 1.15 |
| CN(C)CC[C@H](CSc1ccccc1)Nc1ccc(S(=O)(=O)NC(=O)c2ccc(N3CCN(Cc4ccccc4-c4ccc(Cl)cc4)CC3)cc2)cc1[N+](=O)[O-] | 0.932 | 0.938 | 0.907 | 0.982 | 0.992 | 1.02 | 1.48 | 1.67 | 1.52 | 1.07 | 1.11 | 1.18 | 1.17 | 1.49 | 1.66 | 1.44 | 1.81 | 1.84 | 0.961 | 1.15 | 1.31 | 1.08 | 1.59 | 1.88 | 1.27 | 2.34 (active) | 2.59 (active) |
| CC[C@H](NC(=O)[C@H](C)NC)C(=O)N1C[C@@H](O)C[C@H]1Cc1c(-c2[nH]c3cc(F)ccc3c2C[C@@H]2C[C@H](O)CN2C(=O)[C@H](CC)NC(=O)[C@H](C)NC)[nH]c2cc(F)ccc12 [Birinapant] | 0.985 | 0.974 | 0.988 | 0.998 | 0.996 | 1 | 0.983 | 1.03 | 0.952 | 0.993 | 1.03 | 1.05 | 1.02 | 1.1 | 1.2 | 1.04 | 1.26 | 1.5 | 0.987 | 0.989 | 1 | 0.988 | 1.04 | 1.08 | 1.03 | 1.2 | 1.32 |
| CCCCC(C=O)NC(=O)C(CC(C)C)NC(=O)C(CC(C)C)NC(C)=O (configuration not stated) | 0.991 | 0.967 | 0.962 | 0.984 | 0.984 | 1.01 | 2.35 (active) | 3.65 (active) | 2.82 (active) | 1.01 | 0.993 | 0.999 | 1.01 | 1 | 1 | 1.03 | 1.11 | 1.16 | 0.985 | 1.01 | 1.01 | 1.01 | 1.02 | 1.01 | 1.16 | 2.16 (active) | 2.42 (active) |
| Cc1nn(C)c(COc2ccc(N3CCN(S(=O)(=O)N(C)C)CC3)cc2)c1-c1cccc2c(CCCOc3cccc4ccccc34)c(C(=O)O)n(CCN3CCOCC3)c12 | 0.996 | 1 | 1 | 0.995 | 0.985 | 0.957 | 0.985 | 1.01 | 0.948 | 0.998 | 0.981 | 0.976 | 1.01 | 1.03 | 1.04 | 0.938 | 1.03 | 1.03 | 0.991 | 0.986 | 0.981 | 1.05 | 1.1 | 1.12 | 1.15 | 1.49 | 1.67 |

— the supplement of paper PMC7595190
